Out of some 16,000 compounds screened, about 5,800 (36%) were called active. About 23% were inconclusive and are not listed. The call rests on the fitted dose curve; in most records, active means well fitted curve in the direction sought with a large enough effect; inconclusive means small, poorly fitted or top-dose-only effect, or effect the other way; inactive means no such curve, though single readings can be large or run the other way. Some of the results follow.
target: Cytochrome P450 2C19 (Homo sapiens) (UniProt P33261); assay: Cytochrome panel assay with activity outcomes; details: recombinant CYP, pro-luciferin dealkylation, luminescence, p450-cyp2c19; series mostly up to 57.1 µM
On the % scale 0 is the no-effect control and ±100 the full control effect.

Chain of Cytochrome P450 2C19 (Homo sapiens) (P33261 whole entry, looked up): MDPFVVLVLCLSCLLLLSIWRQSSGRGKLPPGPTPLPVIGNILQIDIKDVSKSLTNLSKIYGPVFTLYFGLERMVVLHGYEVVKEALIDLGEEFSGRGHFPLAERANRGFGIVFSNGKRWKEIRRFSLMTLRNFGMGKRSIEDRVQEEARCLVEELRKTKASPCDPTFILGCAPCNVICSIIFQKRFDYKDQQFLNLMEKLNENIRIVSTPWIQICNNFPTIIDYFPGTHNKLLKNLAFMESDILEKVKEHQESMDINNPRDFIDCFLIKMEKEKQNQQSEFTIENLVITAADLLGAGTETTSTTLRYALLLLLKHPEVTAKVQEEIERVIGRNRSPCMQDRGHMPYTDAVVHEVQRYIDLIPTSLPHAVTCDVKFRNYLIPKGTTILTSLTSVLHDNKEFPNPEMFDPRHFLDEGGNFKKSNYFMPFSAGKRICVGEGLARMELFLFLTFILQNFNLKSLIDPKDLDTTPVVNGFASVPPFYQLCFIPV

AC50, active:
O=C1CCN(S(=O)(=O)c2ccccc2)N1 17.8 µM
CN(C)c1ncnc2ccc(-c3ccccc3C(F)(F)F)cc12 3.98 µM
Cc1[nH]n(-c2ccccc2)c(=O)c1CCOC(=O)c1ccc(C(F)(F)F)cc1 3.98 µM
CNc1oc(-c2ccc(Cl)cc2)nc1C#N 11.2 µM
O=C1CC(=Nc2ccccc2)NN1c1ccccc1 5.62 µM
COc1cccc(-c2cncnc2NCc2cccnc2)c1 0.316 µM
CN(C)c1ncc2ncc(=O)n(Cc3ccc(F)cc3)c2n1 3.16 µM
COc1ccc(C(=O)c2ccc(OC)c(OC)c2)cc1OC 2.82 µM
CC1=C(C(=O)O)N2C(=O)C(NC(=O)c3ccn(C)n3)C2SC1 (stereo not given) 25.1 µM
CC(=O)N1CCN(C(=O)CC2OC(=O)c3ccccc32)CC1 (stereo not given) 1.78 µM
Cc1ccc(S(=O)(=O)Oc2cc(N)c3c(n2)CCC3)cc1 1 µM
N#C/C(=C\c1ccc(Cl)cc1)c1nc2ncccc2[nH]1 25.1 µM
COc1ccc(C(O)c2nccn2Cc2ccccc2)cc1 (stereo not given) 5.01 µM

AC50, inactive:
CC(=O)NCCNc1nc(-c2ccc(N(C)C)cc2)nc2ccccc12
CSc1nc(N)c2ncn([C@H]3O[C@H](COP(=O)(O)OP(=O)(O)O)[C@@H](O)[C@@H]3O)c2n1
N#Cc1c(-c2ccccc2)cc(C2CC2)nc1SCC(=O)c1cccs1
COc1ccccc1-c1nc(N(C)C)c2ccccc2n1
O=C1NC(=O)C(c2ccccc2[N+](=O)[O-])=C1Nc1ccc(O)c(Cl)c1
Cc1nc2ncnn2c(C)c1CCC(=O)NCCC1=CCCCC1
O=C(N/C(=C/c1cccs1)c1nc2ccccc2[nH]1)c1ccccc1
COc1cccc(Nc2ncc3nc(-c4ccc(Cl)cc4)c(=O)n(C4CC4)c3n2)c1
COc1[nH]c2ccc(F)cc2c1C(=O)OCC1CCN(CCNS(C)(=O)=O)CC1
N#Cc1ccccc1-c1ccc2ncnc(N3CCNCC3)c2c1

activity, negative = inhibition, inactive:
C[N+](C)(CCCOc1ccccc1)c1ccccc1 -7.56% [at 25.6 µM]
Cc1ccc(S(=O)(=O)NC(=O)OC23COCN2COC3)cc1 12.8% [at 11.4 µM]

From PubChem BioAssay AID1851 (National Center for Advancing Translational Sciences (NCATS), 2009)
